In the supplement of paper PMC12636033:
± gives the standard deviation of the averaged measurements. Over roughly 33,000 sequences, “E-score (rank enrichment, -0.5 to 0.5)” has its median near -0.0043; the highest 2% begin near 0.24. The list comes from a sample in which the highest values are over-represented; it also holds similar and randomly drawn sequences.

System: 2Sp-muMax20 (muMax20 with two 2,6-bis(methyl)pyridine Cys staples)
Experiment: PBM 8-mer E-score (E-score (rank enrichment, -0.5 to 0.5)); higher = stronger preferential binding
Experimental: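 Protein binding microarray (universal PBM chip covering all 10-mers in fixed probe flanks) with chemically synthesized human Max(13-93) bHLH-LZ analogs (not full-length Max) bearing noncanonical residues (hArg, Tha, Aib, Nle at 65) and aromatic Cys staples. Read-out per 8-mer (and its reverse complement): E-score (rank-based enrichment, -0.5 to 0.5) and Z-score of median probe intensity.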

Row | Sequence | PBM 8-mer E-score
1 | TAATTATA | 0.245 ± 0.027
2 | AAAATGCC | -0.0688 ± 0.037
3 | AACCCCAA | 0.249 ± 0.062
4 | CTACTTTA | 0.0402 ± 0.06
5 | AAACTATA | 0.115 ± 0.0056
6 | CCCCCACC | -0.321 ± 0.032
7 | GTTTACGA | 0.242 ± 0.027
8 | GTATAAAC | 0.0938 ± 0.044
9 | CATGGCTC | 0.0571 ± 0.018
10 | CCAACTCA | -0.0281 ± 0.11
11 | AGATTGCA | 0.0232 ± 0.053
12 | AGCGCCAC | -0.0643 ± 0.017
13 | TATCCCGA | -0.0363 ± 0.017
14 | ATACAGCG | -0.089 ± 0.017
15 | AACGTCAT | 0.0419 ± 0.012
16 | CACGGACA | -0.212 ± 0.011
17 | GATGCCGA | -0.0813 ± 0.081
18 | AAACTTGC | 0.267 ± 0.039
19 | CAATAGAA | 0.0449 ± 0.032
20 | GGACTATA | 0.129 ± 0.085
21 | GTATATCA | 0.0652 ± 0.016
22 | ACTGGCGC | 0.0318 ± 0.075
23 | AGAAACAA | 0.23 ± 0.034
24 | ATGGTGCG | -0.0695 ± 0.038
25 | CCGTTCAA | 0.137 ± 0.026

Row | Sequence | PBM 8-mer E-score
26 | AGTCTAAA | -0.14 ± 0.013
27 | CATGCTCG | 0.116 ± 0.052
28 | CCAGACCC | -0.142 ± 0.016
29 | AACTACAC | 0.257 ± 0.011
30 | CAATATTA | 0.19 ± 0.058
31 | TCGTCCAA | -0.0225 ± 0.01
32 | ATTACCCG | -0.0469 ± 0.081
33 | ACGTGAAA | 0.243 ± 0.025
34 | AGTAGAAT | 0.286 ± 0.011
35 | CCTAAATA | 0.125 ± 0.0015
36 | CTCCTGCA | -0.0859 ± 0.085
37 | CCCGTCCA | -0.241 ± 0.017
38 | CCGGTCCC | -0.358 ± 0.035
39 | AGGCTCAC | -0.168 ± 0.071
40 | ATGCGTTA | 0.243 ± 0.018
41 | ATAATCAG | 0.304 ± 0.005
42 | ACAGTATC | 0.185 ± 0.073
43 | ATTGTCTG | 0.0837 ± 0.039
44 | GCCAATGA | 0.00492 ± 0.00047
45 | ATTTGAAA | 0.168 ± 0.12
46 | ATATGATA | 0.2602 ± 0.0017
47 | GAGCATGC | 0.233 ± 0.065
48 | AAATATTC | 0.249 ± 0.043
49 | GGTGCGAA | 0.0856 ± 0.053
50 | GCGAAGGA | -0.1 ± 0.011

Row | Sequence | PBM 8-mer E-score
51 | AATCGATT | 0.0682 ± 0.041
52 | CAACGGCC | -0.302 ± 0.033
53 | AATGGCAA | 0.00112 ± 0.089
54 | AATATACT | 0.0855 ± 0.0041
55 | CAAGTGTG | 0.119 ± 0.073
56 | CATGCGAG | 0.165 ± 0.062
57 | GATATTAC | 0.178 ± 0.026
58 | CGTATACA | 0.0425 ± 0.12
59 | GAATACGC | 0.0401 ± 0.069
60 | GATAATAA | 0.161 ± 0.11
61 | GGTTTTTA | 0.118 ± 0.05
62 | CATCTATA | 0.288 ± 0.024
63 | AGATACCC | 0.264 ± 0.0095
64 | CGCGGTCA | -0.174 ± 0.092
65 | CCCATGCG | 0.0929 ± 0.051
66 | ATTAATGG | 0.0949 ± 0.013
67 | GGCCCAAA | -0.117 ± 0.027
68 | AGATACCA | 0.171 ± 0.03
69 | AAAAGGCG | 0.0426 ± 0.024
70 | CGGCCAGC | -0.103 ± 0.0057
71 | AAGCTTAT | 0.25 ± 0.032
72 | CGGCATGC | 0.154 ± 0.053
73 | ATGACTTC | 0.112 ± 0.019
74 | AATTTATA | 0.27046 ± 0.00013
75 | AAAAATAG | 0.122 ± 0.058

Row | Sequence | PBM 8-mer E-score
76 | ACGAGGTC | 0.0484 ± 0.023
77 | CTTGTATA | 0.17 ± 0.0046
78 | CGGCTCAG | -0.245 ± 0.011
79 | CGAACATA | 0.255 ± 0.034
80 | CTTCCGAA | -0.23 ± 0.024
81 | TCGTCCCA | 0.114 ± 0.012
82 | CACCTCCG | -0.0614 ± 0.051
83 | ATGGGATA | 0.179 ± 0.02
84 | GACTAACA | 0.0143 ± 0.0082
85 | CCTTATTC | -0.0629 ± 0.052
86 | ACACAATG | 0.122 ± 0.025
87 | GTTTAGGA | -0.13 ± 0.036
88 | AGTCACGA | -0.0662 ± 0.009
89 | GGAACATA | 0.0521 ± 0.044
90 | TGATGCCA | 0.033 ± 0.029
91 | CTATATTA | 0.168 ± 0.018
92 | ACCGGCAT | -0.121 ± 0.029
93 | TAGGTCCA | -0.13 ± 0.058
94 | ATCAATTC | 0.159 ± 0.024
95 | ACGTAGAG | -0.0148 ± 0.051
96 | ACCCCATA | 0.107 ± 0.075
97 | AGCTTTTA | 0.0891 ± 0.031
98 | AAACATGA | 0.0601 ± 0.067
99 | ATCGAGAC | -0.161 ± 0.025
100 | TCACGTGA | 0.438 ± 0.0011

Row | Sequence | PBM 8-mer E-score
101 | CACGTGGA | 0.398 ± 0.033
102 | AAGGCTAA | 0.0957 ± 0.095
103 | CATGTACA | 0.143 ± 0.1
104 | AGGGTCTG | -0.168 ± 0.019
105 | CCATCGAA | -0.00649 ± 0.052
106 | CTATTTAA | -0.0484 ± 0.012
107 | CTGGGATA | -0.0899 ± 0.077
108 | TAATAAAA | 0.231 ± 0.053
109 | GGCGAGAC | -0.0185 ± 0.036
110 | CTGTTTAC | 0.0257 ± 0.014
111 | CAAGACGG | -0.109 ± 0.028
112 | AACGTCTG | -0.086 ± 0.17
113 | ACAATACA | 0.0638 ± 0.061
114 | CTCCCCAG | 0.191 ± 0.064
115 | AAATATAC | 0.087005 ± 2.1e-05
116 | GAATGTGA | 0.00134 ± 0.14
117 | ACATAAGT | 0.132 ± 0.017
118 | ACCCCCAC | -0.19 ± 0.027
119 | GCATGGGA | -0.0247 ± 0.032
120 | GCCCTCCA | -0.00293 ± 0.051
121 | AATTATGC | 0.202 ± 0.025
122 | AACCCACC | 0.267 ± 0.025
123 | CATTCTTA | 0.145 ± 0.085
124 | GGTGATCA | 0.0137 ± 0.0046
125 | CACGTGCA | 0.419 ± 0.027

Row | Sequence | PBM 8-mer E-score
126 | AGAACGGA | -0.258 ± 0.028
127 | GTTTAATA | 0.203 ± 0.062
128 | CTCTCAGA | -0.148 ± 0.12
129 | AGACAGGG | -0.0986 ± 0.041
130 | TACATGTA | 0.265 ± 0.051
131 | AACTATAG | 0.212 ± 0.074
132 | GACGTGGC | 0.0114 ± 0.026
133 | CTATTCAA | 0.266 ± 0.08
134 | AATACAAG | 0.245 ± 0.086
135 | ATTATACC | 0.238 ± 0.031
136 | AGAACGGC | 0.0294 ± 0.038
137 | CACACATA | 0.061 ± 0.0022
138 | ACGCACAT | 0.24 ± 0.091
139 | CCGTGCTC | -0.119 ± 0.14
140 | CCTGATTA | 0.0465 ± 0.018
141 | AACAATTA | 0.246 ± 0.078
142 | AAACATGG | 0.153 ± 0.0082
143 | ATCACCAC | 0.276 ± 0.0035
144 | ACTTTCCC | -0.0248 ± 0.091
145 | AGCGTATA | 0.0565 ± 0.04
146 | ATCAATTG | 0.255 ± 0.068
147 | TCTTCGCA | 0.0987 ± 0.026
148 | AACTCAAA | 0.172 ± 0.036
149 | CTTATAAC | 0.0403 ± 0.076
150 | ACAGTTAG | 0.074 ± 0.026

Row | Sequence | PBM 8-mer E-score
151 | ATATATGC | 0.251 ± 0.052
152 | TGAATCAA | 0.1418 ± 0.00071
153 | GCTATGCC | -0.00318 ± 0.017
154 | ATTATGTC | -0.0254 ± 0.039
155 | AAGGCGAG | -0.114 ± 0.11
156 | AAATGTTA | 0.156 ± 0.028
157 | CACAACGG | -0.145 ± 0.066
158 | ATGCATTA | 0.319 ± 0.0086
159 | CATAGTGA | 0.0514 ± 0.05
160 | ATCTACTC | -0.0118 ± 0.032
161 | ACACCGCT | -0.116 ± 0.068
162 | CCACGTCC | -0.117 ± 0.06
163 | CACGTGTA | 0.389 ± 0.023
164 | CACATGCG | 0.166 ± 0.097
165 | ATGCGCAT | 0.335 ± 0.061
166 | CTTCTTTC | -0.118 ± 0.046
167 | ATCGAAGC | -0.0587 ± 0.14
168 | GAGCTTAC | 0.0525 ± 0.066
169 | CTTTCCGA | -0.294 ± 0.038
170 | TGTATGAA | 0.0767 ± 0.054
171 | ACCCGCCC | 0.3697 ± 0.0017
172 | CTACAGTA | 0.136 ± 0.017
